Consider 4 compounds from PubChem BioAssay (NCATS).

Several values for one entry are separate records, joined by “and”; a condition that tells them apart may be missing. Equal values may be shown once. Results filed as inconclusive are left out. Some compounds were tested as several samples or in several runs, with calls that do not always agree. Activity calls are given as the source filed them. Unless noted, the call rests on the fitted dose curve; in most records, active means well fitted curve in the direction sought with a large enough effect; inconclusive means small, poorly fitted or top-dose-only effect, or another doubt; inactive means no such curve, though single readings can be large; an effect the other way counts as inactive or inconclusive. Where only a bound is given, the exact number is not on record here.

A short description of assay [1]: AP1 Signaling Pathway (AID 357; active means well fitted curve in either direction with a large enough effect, not every such curve was filed as active; further: on the % scale 0 is the no-effect control and ±100 the full control effect). The settings on record: ME-180 AP-1-bla reporter, EGF-induced, beta-lactamase ratio, 5 h. In short, it runs like this: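 Cells are seeded overnight, exposed to compound titrations and an EC50 level of EGF for 5 hours at 37 °C, then loaded with CCF4 dye for 2.5 hours. Beta-lactamase activity under the AP-1 element is read as a blue/green ratio.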

The target of assay [2] is Cytochrome P450 1A2 (Homo sapiens) (UniProt P05177). Nature of the assay: p450-cyp1a2 (AID 410; calls by dose curve; further: potency means the concentration at half of the fitted maximal effect). In short, it runs like this: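 Read-out is luminescence from luciferin produced by CYP1A2 demethylation of Luciferin-ME (100uM, at Km). Detection reagent stopped the 60 min NADPH-dependent reaction; signals were normalized to 57 uM furafylline.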
Sequence of Cytochrome P450 1A2 (Homo sapiens) (P05177 whole entry, looked up): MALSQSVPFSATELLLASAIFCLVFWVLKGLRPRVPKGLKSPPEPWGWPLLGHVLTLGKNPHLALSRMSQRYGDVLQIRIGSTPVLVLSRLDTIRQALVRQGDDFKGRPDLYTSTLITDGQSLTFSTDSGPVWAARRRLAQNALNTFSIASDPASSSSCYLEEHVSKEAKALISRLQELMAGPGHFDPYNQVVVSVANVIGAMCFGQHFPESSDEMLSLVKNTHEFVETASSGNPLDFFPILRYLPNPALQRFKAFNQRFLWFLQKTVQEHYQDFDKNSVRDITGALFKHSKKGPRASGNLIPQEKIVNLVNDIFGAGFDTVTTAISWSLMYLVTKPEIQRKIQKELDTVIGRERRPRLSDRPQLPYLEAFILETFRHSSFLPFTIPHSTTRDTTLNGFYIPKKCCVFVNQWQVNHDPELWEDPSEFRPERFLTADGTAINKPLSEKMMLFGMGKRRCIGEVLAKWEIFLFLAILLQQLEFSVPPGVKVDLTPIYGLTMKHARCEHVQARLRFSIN
Assay [3] can be described thus: NFAT Signaling Pathway (AID 444; active means well fitted curve in either direction with a large enough effect, not every such curve was filed as active;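 further: carbachol stimulus at about its EC50 of 1 µM final; on the % scale 0 is the no-effect control and ±100 the full control effect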). To be noted: Jurkat NFAT-bla M1, carbachol, beta-lactamase ratio, 5 h; at 7.69 µM (top of the series) unless noted. In short, it runs like this: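 Read-out: CCF4 FRET ratio (460 nm/530 nm) after 1 h RT dye loading, used for %activity and AC50 from titration series. Cells: Jurkat NFAT-β-lactamase/M1 line, treated with compound plus 1 uM carbachol for 5 h, 37 °C.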

Assay [4] is described as follows: Stat Signaling Pathway (AID 446; active means well fitted curve in either direction with a large enough effect, not every such curve was filed as active;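 further: ME-180 cervical cancer cells given 40 pM IL-6 alongside compound; SIE-controlled beta-lactamase reporter measured as 460/530 nm FRET emission ratio; on the % scale 0 is the no-effect control and ±100 the full control effect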). The settings on record: ME-180 (cervical carcinoma) SIE beta-lactamase reporter, IL-6 stimulated, 5 h. In short, it runs like this:
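Normalization used AC90 stimulation (300 pM IL-6) and AC90 inhibition (125 nM pan-JAK inhibitor at 40 pM IL-6). The underlying signal is SIE-driven beta-lactamase in ME-180 cells after 5 h IL-6 exposure with compound.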

The target in assay [5] is Glucocorticoid receptor (Homo sapiens) (UniProt P04150). Nature of the assay: GR-GFP Redistribution (AID 450;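 active means compounds whose dose series gives a full or clear partial fitted curve of increased nuclear translocation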; further: potency means the concentration at half of the fitted maximal effect). The settings on record: U2OS GR-GFP nuclear translocation, laser cytometry, 2 h.
Sequence of Glucocorticoid receptor (Homo sapiens) (P04150 whole entry, looked up): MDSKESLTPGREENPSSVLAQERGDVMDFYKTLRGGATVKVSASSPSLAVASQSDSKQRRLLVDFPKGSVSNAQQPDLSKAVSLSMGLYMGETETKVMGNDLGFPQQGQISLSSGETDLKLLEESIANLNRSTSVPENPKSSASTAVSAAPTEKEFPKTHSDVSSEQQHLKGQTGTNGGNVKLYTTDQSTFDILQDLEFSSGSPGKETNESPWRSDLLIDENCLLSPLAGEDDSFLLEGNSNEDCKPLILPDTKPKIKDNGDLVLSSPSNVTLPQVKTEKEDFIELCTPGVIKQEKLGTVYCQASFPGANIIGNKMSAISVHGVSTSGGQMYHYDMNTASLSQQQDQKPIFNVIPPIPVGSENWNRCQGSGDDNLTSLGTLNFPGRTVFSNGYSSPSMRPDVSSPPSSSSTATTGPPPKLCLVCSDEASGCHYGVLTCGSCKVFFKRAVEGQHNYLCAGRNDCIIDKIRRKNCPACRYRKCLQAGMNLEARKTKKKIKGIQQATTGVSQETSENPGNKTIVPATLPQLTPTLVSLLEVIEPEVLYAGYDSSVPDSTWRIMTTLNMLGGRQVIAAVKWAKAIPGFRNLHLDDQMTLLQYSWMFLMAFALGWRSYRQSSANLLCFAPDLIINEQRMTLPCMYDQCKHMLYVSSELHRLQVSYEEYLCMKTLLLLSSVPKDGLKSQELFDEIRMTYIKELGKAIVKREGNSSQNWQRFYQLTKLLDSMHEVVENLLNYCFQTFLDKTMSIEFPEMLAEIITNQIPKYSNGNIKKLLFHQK
For assay [6] the target is unchanged. Kind of assay: GR-EFC Redistribution (AID 451; calls by dose curve; further: potency means the concentration at half of the fitted maximal effect). The settings on record: CHO-K1 GR-EFC translocation, beta-gal luminescence, 2 h. In outline:
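Translocation of GR-ED fusion to nuclear EA restores b-gal, read by luminescence after 1 h room-temperature detection. Engineered CHO-K1 biosensor cells, 1,000/well, exposed 2 h at 37 C to titrations up to 46 uM final.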

The target of assay [7] is Mitogen-activated protein kinase 10 (Mus musculus) (UniProt Q61831). Nature of the assay: JNK3 AlphaScreen Assay (AID 530; active means well fitted curve in either direction with a large enough effect, not every such curve was filed as active;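 further: kinase came from lysate of stimulated human HepG2 cells; signal reports phosphorylation of biotinylated GST-cJun 1-79 at Ser73 with 10 µM ATP; on the % scale 0 is the no-effect control and ±100 the full control effect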). In short, it runs like this: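 Kinase buffer: 20 mM Tris-HCl pH 7.6, 10 mM MgCl2, 1 mM DTT, 0.1 mM Na3VO4, 0.01% Tween-20; ATP 10 uM. Substrate biotin-GST-cJun(1-79), enzyme from activated HepG2 lysates. Detection by Ser73 phospho-antibody AlphaScreen.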
A general note: In Alpha technology, singlet oxygen from a donor bead excites a nearby acceptor bead.

The target of assay [8] is 3',5'-cyclic-AMP phosphodiesterase 4B (Homo sapiens) (UniProt Q07343). Kind of assay: qHTS Assay for Inhibitors of PDE-IV (AID 607; active means well fitted activation curve with a large enough effect in the main read-out, with a control signal flat, not every such curve was filed as active; further: % of control where 0% means no effect). In short, it runs like this: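 HEK293 ACTOne cells with CNG channel (1000/well), endogenous PDE4; membrane potential dye, compounds up to 22.9 uM final. Fluorescence Ex 535/Em 590; RO 20-1724 (100 uM final) as reference.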
Sequence of 3',5'-cyclic-AMP phosphodiesterase 4B (Homo sapiens) (Q07343 whole entry, looked up): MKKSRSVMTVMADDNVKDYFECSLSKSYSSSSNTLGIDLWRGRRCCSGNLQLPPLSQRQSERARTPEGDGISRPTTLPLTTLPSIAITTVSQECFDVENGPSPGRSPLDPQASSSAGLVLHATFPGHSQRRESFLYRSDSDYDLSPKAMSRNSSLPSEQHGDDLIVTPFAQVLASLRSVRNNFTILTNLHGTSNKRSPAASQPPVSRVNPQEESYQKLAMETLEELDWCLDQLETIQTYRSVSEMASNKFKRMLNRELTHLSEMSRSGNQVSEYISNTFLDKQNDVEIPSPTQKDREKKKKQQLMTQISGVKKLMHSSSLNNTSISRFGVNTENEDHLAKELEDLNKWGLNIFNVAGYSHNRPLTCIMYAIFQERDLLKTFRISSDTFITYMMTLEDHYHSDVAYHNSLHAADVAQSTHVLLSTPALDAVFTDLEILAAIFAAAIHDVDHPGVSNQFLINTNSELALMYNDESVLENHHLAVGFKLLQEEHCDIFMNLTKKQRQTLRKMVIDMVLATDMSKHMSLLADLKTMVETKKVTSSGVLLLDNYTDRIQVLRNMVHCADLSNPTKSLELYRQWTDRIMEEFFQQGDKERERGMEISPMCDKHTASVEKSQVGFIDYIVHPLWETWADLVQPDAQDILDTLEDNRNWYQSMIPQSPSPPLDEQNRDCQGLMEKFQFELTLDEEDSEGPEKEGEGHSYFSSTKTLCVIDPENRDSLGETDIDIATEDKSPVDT
Assay [9] is described as follows: qHTS Assay for Lipid Storage Modulators (AID 1519; calls by dose curve). The settings on record: Drosophila S3 cells, BODIPY lipid droplet/cell ratio, laser cytometry, cells loaded with oleic acid; for activity change, negative = inhibition: at 25.7 µM (top of the series). In outline:
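Cells seeded at 5,000 per well were treated with compounds over a concentration series and loaded with oleic acid (400 uM, as added). Lipid droplet fluorescence (488 nm excitation, 500-530 nm channel) was read by laser-scanning cytometry and normalized to 20 uM Triacsin C.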
For orientation: qHTS replaces the single test concentration by a dilution series.

Assay [10] concerns the target ATP-dependent 6-phosphofructokinase (Trypanosoma brucei brucei) (UniProt O15648). Kind of assay: qHTS Assay to Find Inhibitors of T. brucei phosphofructokinase: hit validation (AID 492961). In outline: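 Measures ADP output of PFK (1.25 nM) at 0.1 mM ATP, 0.5 mM F6P, pH 8.0 TEA buffer with 5 mM MgCl2. No-enzyme wells define full inhibition; uninhibited enzyme wells define zero.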

The target of assay [11] is Ubiquitin carboxyl-terminal hydrolase 1 (Homo sapiens) (UniProt O94782). Nature of the assay: Inhibitors of USP1/UAF1: Pilot qHTS (AID 504865).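 Further: rhodamine fluorescence freed from ubiquitin-rhodamine substrate followed over time; top concentration of the series differs between compounds; on the % scale 0 is the no-effect control and ±100 the full control effect; nearly all actives have a fitted effect of over 35% in size.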 In short, it runs like this:
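Enzyme-free wells gave the negative control, while test wells held 1nM USP1/UAF1 preincubated with compound for 15 min at room temperature. Ub-Rho at 150nM final started the reaction, and fluorescence at 480/540 nm was recorded kinetically.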

Assay [12] has as its target Luciferin 4-monooxygenase (Photinus pyralis) (UniProt P08659). Kind of assay: Biochemical firefly luciferase enzyme assay for NPC (AID 624030).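 Further: purified P. pyralis luciferase at 10 nM with luciferin and ATP substrate; 0% = DMSO and -100% = full luciferase inhibition by PTC124 control; nearly all actives have a fitted effect of over 70% in size.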 In short, it runs like this:
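Direct inhibition of firefly luciferase enzyme (10 nM final, 50 mM Tris Acetate) assessed by luminescence within 5 minutes. Percent activity scaled between DMSO and PTC124 positive control, with concentration-effect curves classified by fit quality and response.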

Assay [13] can be described thus: qHTS profiling for inhibitors of Plasmodium falciparum proliferation (AID 504749).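 Further: 0% = DMSO vehicle and full inhibition = artemisinin control; nearly all actives have a fitted effect of over 60% in size.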 The settings on record: P. falciparum in erythrocytes, SYBR Green DNA, 72 h, at 12.8 µM (top of the series). In outline:
(§1)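 In a 72 h erythrocytic culture (37 C, humidified, 5% CO2) at 2.5% hematocrit and 0.3% starting parasitemia, compounds were tested; SYBR Green I in detergent lysis buffer stained parasite DNA overnight.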

The test system of another assay is AS120. Described as above. The settings on record: P. falciparum in erythrocytes, SYBR Green DNA, 72 h; series mostly up to 28.7 µM. In short, it runs like this: as §1
Another assay has as its system CP238. Described as above. The settings on record: P. falciparum in erythrocytes, SYBR Green DNA, 72 h; series mostly up to 12.8 µM. In short, it runs like this:
as §1

For another assay, the system named is CP265. The description is as above. The settings on record: P. falciparum in erythrocytes, SYBR Green DNA, 72 h; series mostly up to 12.8 µM. In outline:
as §1

For another assay, the system named is FAB9. The assay is described as above. The settings on record: P. falciparum in erythrocytes, SYBR Green DNA, 72 h; series mostly up to 12.8 µM. In outline: as §1
Assay [14] concerns the target Pyruvate kinase (Leishmania mexicana) (UniProt Q27686). Nature of the assay: qHTS Validation Assay for Inhibitors of Leishmania Mexicana Pyruvate Kinase (AID 945).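 Further: 0% = DMSO only neutral control wells.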 In outline:
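Eight-point qHTS titrations in triplicate, data normalized to DMSO neutral control. Reaction: 0.2 nM LmPYK E451W mutant, 0.5 mM PEP, 0.1 mM ADP, 7 mM MgCl2, pH 7.2, one hour at room temperature; luminescent ATP detection.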

In assay [15] the target is Alpha-galactosidase A (Homo sapiens) (UniProt P06280). Kind of assay: Counterscreen for Glucocerebrosidase Inhibitors: qHTS Assay for Human alpha-Galactosidase at pH 4.5 (AID 992). Further: 0% is about no effect. In short, it runs like this: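 Steps: enzyme (2 nM final), then compound across 0.7 nM to 77 uM, then 80 uM fluorogenic galactopyranoside substrate; incubate 20 min at room temperature; quench at pH 10; measure fluorescence at 365/440 nm.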
Sequence of Alpha-galactosidase A (Homo sapiens) (P06280 whole entry, looked up): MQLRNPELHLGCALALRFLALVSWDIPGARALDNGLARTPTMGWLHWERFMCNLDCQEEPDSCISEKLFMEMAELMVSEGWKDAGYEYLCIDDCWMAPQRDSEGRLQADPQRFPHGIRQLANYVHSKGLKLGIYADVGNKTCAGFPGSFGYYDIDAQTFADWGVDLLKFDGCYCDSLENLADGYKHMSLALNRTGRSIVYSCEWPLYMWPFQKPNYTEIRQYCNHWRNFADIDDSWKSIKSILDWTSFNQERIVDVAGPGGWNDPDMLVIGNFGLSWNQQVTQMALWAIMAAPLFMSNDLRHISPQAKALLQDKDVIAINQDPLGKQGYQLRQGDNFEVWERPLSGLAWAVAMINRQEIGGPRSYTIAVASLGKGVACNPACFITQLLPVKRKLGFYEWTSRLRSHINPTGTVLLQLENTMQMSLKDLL
For orientation: A counterscreen serves to expose hits that act by an unwanted route or on another target.

For assay [16], the target named is alpha-glucosidase (Oryza sativa, rice) (UniProt Q653V4). Kind of assay: Counterscreen for Glucocerebrosidase Inhibitors: qHTS Assay for Rice alpha-Glucosidase at pH 5.0 (AID 997).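 Further: 0% = full activity with enzyme and -100% = basal without enzyme.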 In outline: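 Endpoint fluorogenic assay at pH 5.0: compounds (0.7 nM to 77 uM) titrated against 4 nM rice enzyme and 400 uM 4-MU-alpha-glucoside for 20 min at room temperature; NaOH/glycine stop, read ex 365/em 440 nm, Hill-fitted AC50.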

Setting [17] is: at 7.69 µM (top of the series) unless noted.
The mark [18] stands for this setting: measured here: cell count channel max response.
Setting [19] is: measured here: lipid channel max response.

Sequence of Ubiquitin carboxyl-terminal hydrolase 1 (Homo sapiens) (O94782 whole entry, looked up): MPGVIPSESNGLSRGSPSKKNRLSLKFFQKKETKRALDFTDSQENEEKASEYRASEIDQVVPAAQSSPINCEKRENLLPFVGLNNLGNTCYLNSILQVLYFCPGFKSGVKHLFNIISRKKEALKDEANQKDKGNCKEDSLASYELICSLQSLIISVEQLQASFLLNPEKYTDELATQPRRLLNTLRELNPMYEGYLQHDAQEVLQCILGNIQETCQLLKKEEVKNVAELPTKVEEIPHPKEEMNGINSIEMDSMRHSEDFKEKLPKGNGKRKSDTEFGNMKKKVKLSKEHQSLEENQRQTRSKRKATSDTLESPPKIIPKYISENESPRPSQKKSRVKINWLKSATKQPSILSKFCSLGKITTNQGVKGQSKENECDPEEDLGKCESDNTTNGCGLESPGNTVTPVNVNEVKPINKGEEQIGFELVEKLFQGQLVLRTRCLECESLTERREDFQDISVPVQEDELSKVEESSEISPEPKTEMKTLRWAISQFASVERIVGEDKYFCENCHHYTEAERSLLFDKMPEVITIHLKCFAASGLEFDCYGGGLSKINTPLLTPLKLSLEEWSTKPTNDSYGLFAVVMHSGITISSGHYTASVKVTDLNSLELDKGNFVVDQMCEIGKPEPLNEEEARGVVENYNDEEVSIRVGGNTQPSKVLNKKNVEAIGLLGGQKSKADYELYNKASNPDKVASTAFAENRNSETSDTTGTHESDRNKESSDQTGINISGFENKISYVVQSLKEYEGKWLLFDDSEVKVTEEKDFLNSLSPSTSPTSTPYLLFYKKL
Sequence of ATP-dependent 6-phosphofructokinase (Trypanosoma brucei brucei) (O15648 whole entry, looked up): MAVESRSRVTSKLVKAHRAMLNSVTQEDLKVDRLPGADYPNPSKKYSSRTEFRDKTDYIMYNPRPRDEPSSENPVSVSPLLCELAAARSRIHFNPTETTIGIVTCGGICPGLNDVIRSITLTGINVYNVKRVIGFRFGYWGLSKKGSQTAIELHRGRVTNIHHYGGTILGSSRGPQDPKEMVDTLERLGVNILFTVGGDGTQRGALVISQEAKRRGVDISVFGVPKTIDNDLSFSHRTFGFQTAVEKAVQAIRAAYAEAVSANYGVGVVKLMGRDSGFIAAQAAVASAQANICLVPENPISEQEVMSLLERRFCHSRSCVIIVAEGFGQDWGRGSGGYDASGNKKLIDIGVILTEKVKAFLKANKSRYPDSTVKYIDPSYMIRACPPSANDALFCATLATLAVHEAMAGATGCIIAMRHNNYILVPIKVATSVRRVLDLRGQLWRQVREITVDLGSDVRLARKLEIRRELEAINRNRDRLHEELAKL
Sequence of Luciferin 4-monooxygenase (Photinus pyralis) (P08659 whole entry, looked up): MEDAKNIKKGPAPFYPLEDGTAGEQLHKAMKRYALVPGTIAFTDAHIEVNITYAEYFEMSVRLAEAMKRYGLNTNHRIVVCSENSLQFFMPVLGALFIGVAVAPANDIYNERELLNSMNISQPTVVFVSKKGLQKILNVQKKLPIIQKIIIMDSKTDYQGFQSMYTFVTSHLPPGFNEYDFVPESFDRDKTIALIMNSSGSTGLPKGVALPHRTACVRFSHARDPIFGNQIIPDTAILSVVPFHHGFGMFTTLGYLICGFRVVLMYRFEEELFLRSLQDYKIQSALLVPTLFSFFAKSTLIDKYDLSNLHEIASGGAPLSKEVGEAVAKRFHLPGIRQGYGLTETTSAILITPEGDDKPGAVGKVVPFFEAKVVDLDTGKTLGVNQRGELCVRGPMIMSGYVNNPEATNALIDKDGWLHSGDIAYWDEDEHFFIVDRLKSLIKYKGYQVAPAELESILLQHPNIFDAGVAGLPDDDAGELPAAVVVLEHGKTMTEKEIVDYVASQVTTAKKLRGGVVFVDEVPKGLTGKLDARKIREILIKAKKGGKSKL
Sequence of Pyruvate kinase (Leishmania mexicana) (Q27686 2-499 E452W): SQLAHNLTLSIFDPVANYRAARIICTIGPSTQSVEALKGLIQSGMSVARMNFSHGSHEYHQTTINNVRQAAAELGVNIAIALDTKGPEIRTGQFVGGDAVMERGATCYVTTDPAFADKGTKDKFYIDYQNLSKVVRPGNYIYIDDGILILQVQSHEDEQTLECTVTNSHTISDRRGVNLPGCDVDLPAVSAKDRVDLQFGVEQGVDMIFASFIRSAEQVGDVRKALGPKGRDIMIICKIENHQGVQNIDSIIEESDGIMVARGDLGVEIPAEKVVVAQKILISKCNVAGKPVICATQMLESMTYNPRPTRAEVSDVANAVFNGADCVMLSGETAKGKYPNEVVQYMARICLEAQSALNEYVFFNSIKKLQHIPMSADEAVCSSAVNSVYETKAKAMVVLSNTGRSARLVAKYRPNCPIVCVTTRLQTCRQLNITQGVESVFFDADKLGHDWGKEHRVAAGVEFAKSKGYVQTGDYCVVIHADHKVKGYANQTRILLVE

In the case of `CN(N=O)C(=O)N[C@H]1[C@@H](O)[C@H](O)[C@H](CO)O[C@@H]1O`, the activity change, negative = inhibition was 22% [at 17.2 µM] (inactive) in assay [1] (setting [17]), 5.2% [at 17.2 µM] (inactive) in assay [3] and -1.88% (inactive) in assay [9]. In addition, the Potency entry (in assay [2]; in [7]; in [8]; in [11]; in the assay with AS120; with CP238) was “inactive” throughout. Moreover, the Potency result in the assay on CP265 and in the assay on FAB9 was “inactive” in each case. For the same compound, the values for the activity, negative = inhibition in assay [4] (setting [17]), in assay [13] (parasite line A) and in assay [13] (parasite line B) were -4.53% [at 17.2 µM] (inactive), 2.49% (inactive) and 8.62% (inactive), respectively. Further, the Potency in [5] and in assay [6] was > 20.6 µM (inactive) in each case. The max response in assay [9] (setting [18]) is -12.1%; in assay [9] (setting [19]), -12.9%. For the same compound, the compound was classed as inactive in [10] and in assay [12].
With `C[C@@H](CN(C)C)CN1c2ccccc2CCc2ccccc21`, the figures for the activity change, negative = inhibition in assay [1] (at 17.2 µM (top of the series)), in assay [1] (at 38 µM (top of the series)) and in assay [9] were 77.9% [activator] (active), 90.9% [activator] (active) and -5.99% (inactive), respectively. Moreover, the Potency entry (in assay [2]; in assay [7]; in [8]; in [11]; in the assay on CP238; with CP265) was “inactive” throughout. The Potency entry in the assay on FAB9 was “inactive”. Further, the figures for the activity, negative = inhibition in assay [4] (at 17.2 µM (top of the series)), in [4] (at 38 µM (top of the series)) and in [13] (parasite line A) were 1.59% (inactive), -7% (inactive) and -6.2% (inactive), respectively. Besides, the result in [14], in assay [15], in assay [16], in assay [10] and in assay [12] was inactive. Moreover, the max response in [9] (setting [18]) was -11.8%; in [9] (setting [19]), -16.4%.
Regarding `CC(C)COC[C@H](CN(Cc1ccccc1)c1ccccc1)N1CCCC1`, the activity change, negative = inhibition was 15.1% [at 38 µM] (inactive) in assay [1] (setting [17]), -5.29% [at 38 µM] (inactive) in assay [3] and -12.4% (inactive) in [9]. The Potency result in [2] is “inactive and 12.6 µM (active)”; in assay [5], > 46 µM (inactive) and > 20.6 µM (inactive); in assay [6], > 46 µM (inactive) and > 20.6 µM (inactive). Also, the activity, negative = inhibition in assay [4] (at 17.2 µM (top of the series)) was -1.52% (inactive); in assay [4] (at 38 µM (top of the series)) it was -10.2% (inactive). The Potency result in assay [7], in [8] and in [11] was “inactive” in each case. The outcome in assay [14], in assay [15] and in assay [16] was inactive. Further, the max response in assay [9] (setting [18]) was -16.9%; in [9] (setting [19]), -26.5%.
Turning to `O=c1[nH]c(=O)n([C@@H]2C[C@H](O)[C@H](CO)O2)cc1I`, the activity change, negative = inhibition in assay [1] (setting [17]) is 9.17% [at 17.2 µM] (inactive); in assay [3], 8.3% [at 17.2 µM] (inactive); in assay [9], -3.3% (inactive). For the same compound, the Potency result (in assay [2]; in assay [7]; in assay [11]; in the assay on AS120; in the assay with CP238; in the assay on CP265) was “inactive” in each case. Besides, the Potency entry in the assay with FAB9 is “inactive”. Further, the activity, negative = inhibition was 11.4% [at 17.2 µM] (inactive) in assay [4] (setting [17]), -1.96% (inactive) in assay [13] (parasite line A) and 14.3% (inactive) in [13] (parasite line B). Moreover, the Potency in assay [5] and in [6] was > 20.6 µM (inactive) each time. Also, the max response in [9] (setting [18]) came out at 2.86%; in [9] (setting [19]) it was 1.83%. The outcome in assay [10] and in assay [12] was inactive.
